Measurements reported in PubChem BioAssay AID1159580 (chemical genetic matrix, 2015).
Out of some 5,500 compounds screened, about 2,000 (36%) were called active. About 18% were inconclusive and are not listed. The list shows a part of the results. Unmarked numbers belong to inactive results. Rule as the data show it: active = normalized growth mostly below about 0.91 (no sharp cut-off); inconclusive = no clear call, values can overlap the other calls; inactive = mostly above about 0.92.

Assay: chemical genetic growth profiling, strain panel (AID 1159580);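 also: tested at 20 µM; growth read once vehicle control cultures reached saturation at 30 °C; 1 = growth at the plate median or of vehicle wells; lower values mean less growth of the strain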
Settings: growth OD
[1] = S. cerevisiae deletion strains, locus YAL013W, strain DEP1, stronger effect = lower value
[2] = S. cerevisiae deletion strains, locus YBR229C, strain ROT2, stronger effect = lower value
[3] = S. cerevisiae deletion strains, locus YDL101C, strain DUN1, stronger effect = lower value
[4] = S. cerevisiae deletion strains, locus YDL134C, strain PPH21, stronger effect = lower value
[5] = S. cerevisiae deletion strains, locus YDR150W, strain NUM1, stronger effect = lower value
[6] = S. cerevisiae deletion strains, locus YEL061C, strain CIN8, stronger effect = lower value
[7] = S. cerevisiae deletion strains, locus YGR078C, strain PAC10, stronger effect = lower value
[8] = S. cerevisiae deletion strains, locus YHR030C, strain SLT2, stronger effect = lower value
[9] = S. cerevisiae deletion strains, locus YHR087W, strain rtc3, stronger effect = lower value
[10] = S. cerevisiae deletion strains, locus YJR043C, strain POL32, stronger effect = lower value
[11] = S. cerevisiae deletion strains, locus YJR075W, strain HOC1, stronger effect = lower value
[12] = S. cerevisiae deletion strains, locus YLR039C, strain RIC1, stronger effect = lower value
[13] = S. cerevisiae deletion strains, locus YLR058C, strain SHM2 (second series), stronger effect = lower value
[14] = S. cerevisiae deletion strains, locus YLR085C, strain ARP6, stronger effect = lower value
[15] = S. cerevisiae deletion strains, locus YLR262C, strain YPT6, stronger effect = lower value
[16] = S. cerevisiae deletion strains, locus YML094W, strain GIM5, stronger effect = lower value
[17] = S. cerevisiae deletion strains, locus YMR219W, strain ESC1, stronger effect = lower value
[18] = S. cerevisiae deletion strains, locus YMR263W, strain SAP30, stronger effect = lower value
[19] = S. cerevisiae deletion strains, locus YNL153C, strain GIM3, stronger effect = lower value
[20] = S. cerevisiae deletion strains, locus YNL298W, strain CLA4 (second series), stronger effect = lower value
[21] = S. cerevisiae deletion strains, locus YNL322C, strain KRE1, stronger effect = lower value
[22] = S. cerevisiae deletion strains, locus YNR030W, strain Alg12, stronger effect = lower value
[23] = S. cerevisiae deletion strains, locus YPL055C, strain LGE1, stronger effect = lower value
[24] = S. cerevisiae deletion strains, locus YPL241C, strain CIN2, stronger effect = lower value
[25] = S. cerevisiae deletion strains, locus YPR135W, strain CTF4, stronger effect = lower value

## COc1ccc(/C=C(\C#N)c2nc3ccccc3[nH]2)cc1OC
[1]
  normalized growth: 0.947
[2]
  normalized growth: 0.947
[3]
  normalized growth: 0.961
[4]
  normalized growth: 0.942
[5]
  normalized growth: 0.934
[6]
  normalized growth: 0.921
[7]
  normalized growth: 0.948
[8]
  normalized growth: 0.703
[9]
  normalized growth: 0.912
[10]
  normalized growth: 0.959
[11]
  normalized growth: 0.859 (active)
[12]
  normalized growth: 0.817
[13]
  normalized growth: 0.957
[14]
  normalized growth: 0.499 (active)
[15]
  normalized growth: 0.851
[16]
  normalized growth: 0.909
[17]
  normalized growth: 0.971
[18]
  normalized growth: 0.956
S. cerevisiae deletion strains, locus YMR307W, strain GAS1, stronger effect = lower value
  normalized growth: 0.609 (active)
[19]
  normalized growth: 0.975
[20]
  normalized growth: 0.856
[21]
  normalized growth: 0.95
[22]
  normalized growth: 0.906
S. cerevisiae deletion strains, locus YOL006C, strain TOP1, stronger effect = lower value
  normalized growth: 0.725 (active)
[23]
  normalized growth: 0.885
[24]
  normalized growth: 0.857 (active)
[25]
  normalized growth: 0.759
S. cerevisiae strains, strain wild type, stronger effect = lower value
  normalized growth: 0.94

## COc1ccc(/C=N\NC(=O)CC#N)cc1OC
[1]
  normalized growth: 1
[2]
  normalized growth: 1
[3]
  normalized growth: 1.04
[4]
  normalized growth: 0.999
[5]
  normalized growth: 1.04
[6]
  normalized growth: 0.985
[7]
  normalized growth: 0.998
S. cerevisiae deletion strains, locus YGR229C, strain SMI1, stronger effect = lower value
  normalized growth: 1
[8]
  normalized growth: 1.05
[9]
  normalized growth: 0.996
[10]
  normalized growth: 1.01
[11]
  normalized growth: 1.01
S. cerevisiae deletion strains, locus YKL190W, strain CNB1, stronger effect = lower value
  normalized growth: 1
[12]
  normalized growth: 1
[13]
  normalized growth: 1.04
[14]
  normalized growth: 0.957
[15]
  normalized growth: 1.01
[16]
  normalized growth: 0.998
[17]
  normalized growth: 0.997
[18]
  normalized growth: 1.04
S. cerevisiae deletion strains, locus YNL128W, strain TEP1, stronger effect = lower value
  normalized growth: 1.01
[19]
  normalized growth: 1.03
[20]
  normalized growth: 1.02
[21]
  normalized growth: 1
[22]
  normalized growth: 0.998
[23]
  normalized growth: 1.15
[24]
  normalized growth: 1.01
[25]
  normalized growth: 1.29
